Drawing on the supplement of paper PMC10849652, this text covers log2 fold change for 36 targets.

About 7,900 targets were measured; listed, in parts, are those with a hit and a random draw of the rest. About 0.6% of all pairs of compound and target were hits. Unmarked numbers belong to inactive results.

Chain of UniProt Q9BZH6 (Q9BZH6 whole entry, looked up): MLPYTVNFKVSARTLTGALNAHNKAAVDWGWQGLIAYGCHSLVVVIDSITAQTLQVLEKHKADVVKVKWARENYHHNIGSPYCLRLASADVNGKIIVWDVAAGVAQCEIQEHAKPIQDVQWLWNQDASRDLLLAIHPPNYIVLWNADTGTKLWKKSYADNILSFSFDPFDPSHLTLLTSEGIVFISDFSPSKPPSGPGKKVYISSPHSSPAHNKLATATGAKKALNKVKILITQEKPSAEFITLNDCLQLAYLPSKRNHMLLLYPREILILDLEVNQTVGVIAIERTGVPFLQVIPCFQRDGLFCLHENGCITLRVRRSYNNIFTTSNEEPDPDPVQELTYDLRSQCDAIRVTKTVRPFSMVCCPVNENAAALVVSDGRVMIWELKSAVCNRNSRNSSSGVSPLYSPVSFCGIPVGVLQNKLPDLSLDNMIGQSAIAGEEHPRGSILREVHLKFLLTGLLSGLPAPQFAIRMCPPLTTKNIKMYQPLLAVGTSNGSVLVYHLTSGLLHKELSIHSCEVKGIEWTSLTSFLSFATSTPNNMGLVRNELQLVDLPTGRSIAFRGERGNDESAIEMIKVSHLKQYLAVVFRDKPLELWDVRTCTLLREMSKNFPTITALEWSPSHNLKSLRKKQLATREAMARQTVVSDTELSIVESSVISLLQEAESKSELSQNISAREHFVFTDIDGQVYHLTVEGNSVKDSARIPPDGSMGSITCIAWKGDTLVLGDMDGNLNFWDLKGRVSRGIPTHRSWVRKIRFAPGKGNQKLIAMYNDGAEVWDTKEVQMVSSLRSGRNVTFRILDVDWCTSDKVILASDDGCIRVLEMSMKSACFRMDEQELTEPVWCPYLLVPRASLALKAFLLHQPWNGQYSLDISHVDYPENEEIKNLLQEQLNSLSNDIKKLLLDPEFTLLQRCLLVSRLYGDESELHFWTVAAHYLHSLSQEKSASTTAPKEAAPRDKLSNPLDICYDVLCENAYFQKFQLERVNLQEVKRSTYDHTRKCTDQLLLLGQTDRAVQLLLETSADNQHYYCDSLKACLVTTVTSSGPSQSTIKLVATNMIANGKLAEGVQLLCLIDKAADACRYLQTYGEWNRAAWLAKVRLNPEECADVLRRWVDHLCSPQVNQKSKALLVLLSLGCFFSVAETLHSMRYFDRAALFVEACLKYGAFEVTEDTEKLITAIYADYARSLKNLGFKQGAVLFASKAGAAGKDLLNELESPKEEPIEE
Chain of UniProt Q8WVY7 (Q8WVY7 whole entry, looked up): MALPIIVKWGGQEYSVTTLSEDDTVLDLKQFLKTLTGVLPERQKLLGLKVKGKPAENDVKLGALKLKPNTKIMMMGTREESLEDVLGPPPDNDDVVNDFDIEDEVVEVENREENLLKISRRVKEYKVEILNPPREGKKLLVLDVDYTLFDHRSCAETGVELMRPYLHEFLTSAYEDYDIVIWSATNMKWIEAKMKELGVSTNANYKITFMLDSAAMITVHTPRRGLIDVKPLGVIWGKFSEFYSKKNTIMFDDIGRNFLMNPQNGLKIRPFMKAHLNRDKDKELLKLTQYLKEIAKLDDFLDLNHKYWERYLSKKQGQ
Chain of UniProt Q9BZI7 (Q9BZI7 whole entry, looked up): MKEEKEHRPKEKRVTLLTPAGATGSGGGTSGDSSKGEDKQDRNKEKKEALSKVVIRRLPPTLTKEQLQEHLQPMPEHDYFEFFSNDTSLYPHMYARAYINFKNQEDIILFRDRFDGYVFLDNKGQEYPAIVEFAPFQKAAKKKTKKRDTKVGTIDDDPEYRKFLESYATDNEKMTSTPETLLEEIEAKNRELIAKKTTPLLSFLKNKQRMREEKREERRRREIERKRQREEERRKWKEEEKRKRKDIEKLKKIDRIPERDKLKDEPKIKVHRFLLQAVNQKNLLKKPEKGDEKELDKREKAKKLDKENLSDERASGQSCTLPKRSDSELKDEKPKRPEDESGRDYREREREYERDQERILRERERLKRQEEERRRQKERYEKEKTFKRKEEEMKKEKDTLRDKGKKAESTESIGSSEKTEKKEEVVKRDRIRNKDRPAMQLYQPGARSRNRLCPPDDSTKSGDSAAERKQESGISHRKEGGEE
Chain of UniProt O14980 (O14980 whole entry, looked up): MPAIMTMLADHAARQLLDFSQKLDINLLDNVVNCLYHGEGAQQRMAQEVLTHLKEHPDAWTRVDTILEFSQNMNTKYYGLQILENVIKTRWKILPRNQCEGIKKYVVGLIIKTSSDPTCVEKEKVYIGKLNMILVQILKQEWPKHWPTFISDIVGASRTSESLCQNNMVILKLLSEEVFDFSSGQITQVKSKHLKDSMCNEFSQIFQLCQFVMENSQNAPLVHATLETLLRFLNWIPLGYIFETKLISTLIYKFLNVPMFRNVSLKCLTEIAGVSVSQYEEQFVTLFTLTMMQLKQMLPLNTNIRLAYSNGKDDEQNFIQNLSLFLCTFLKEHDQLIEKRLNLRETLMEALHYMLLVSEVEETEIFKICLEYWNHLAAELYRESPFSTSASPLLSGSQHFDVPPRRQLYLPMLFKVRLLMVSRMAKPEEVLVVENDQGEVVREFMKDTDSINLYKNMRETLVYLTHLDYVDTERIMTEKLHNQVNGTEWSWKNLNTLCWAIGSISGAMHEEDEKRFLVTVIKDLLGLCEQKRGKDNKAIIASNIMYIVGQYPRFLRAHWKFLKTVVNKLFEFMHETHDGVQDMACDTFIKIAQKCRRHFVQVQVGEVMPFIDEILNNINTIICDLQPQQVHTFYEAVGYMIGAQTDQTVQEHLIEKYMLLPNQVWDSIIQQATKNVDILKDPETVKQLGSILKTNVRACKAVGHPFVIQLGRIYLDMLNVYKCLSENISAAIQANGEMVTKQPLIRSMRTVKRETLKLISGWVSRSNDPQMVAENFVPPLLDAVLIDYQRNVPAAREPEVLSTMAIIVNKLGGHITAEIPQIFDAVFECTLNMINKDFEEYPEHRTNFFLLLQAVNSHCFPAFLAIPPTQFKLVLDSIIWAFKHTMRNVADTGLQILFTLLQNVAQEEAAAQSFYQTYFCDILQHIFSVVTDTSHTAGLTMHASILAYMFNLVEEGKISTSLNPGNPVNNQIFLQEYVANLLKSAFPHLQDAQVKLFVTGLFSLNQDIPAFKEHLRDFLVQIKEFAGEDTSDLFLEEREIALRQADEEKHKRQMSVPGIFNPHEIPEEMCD
Chain of UniProt Q9HAD4 (Q9HAD4 whole entry, looked up): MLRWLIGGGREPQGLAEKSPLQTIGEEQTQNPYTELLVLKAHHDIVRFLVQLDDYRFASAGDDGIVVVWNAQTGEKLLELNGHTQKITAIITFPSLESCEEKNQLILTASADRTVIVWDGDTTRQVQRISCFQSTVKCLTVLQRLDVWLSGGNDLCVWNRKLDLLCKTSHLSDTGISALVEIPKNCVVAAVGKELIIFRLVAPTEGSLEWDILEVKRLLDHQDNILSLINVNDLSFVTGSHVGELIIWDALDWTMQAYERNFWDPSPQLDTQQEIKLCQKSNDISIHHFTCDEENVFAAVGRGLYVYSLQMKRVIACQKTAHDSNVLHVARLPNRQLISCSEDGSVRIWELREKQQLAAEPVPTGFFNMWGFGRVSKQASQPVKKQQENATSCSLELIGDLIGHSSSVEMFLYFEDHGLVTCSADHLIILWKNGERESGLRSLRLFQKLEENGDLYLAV
Chain of UniProt Q8NDZ6 (Q8NDZ6 whole entry, looked up): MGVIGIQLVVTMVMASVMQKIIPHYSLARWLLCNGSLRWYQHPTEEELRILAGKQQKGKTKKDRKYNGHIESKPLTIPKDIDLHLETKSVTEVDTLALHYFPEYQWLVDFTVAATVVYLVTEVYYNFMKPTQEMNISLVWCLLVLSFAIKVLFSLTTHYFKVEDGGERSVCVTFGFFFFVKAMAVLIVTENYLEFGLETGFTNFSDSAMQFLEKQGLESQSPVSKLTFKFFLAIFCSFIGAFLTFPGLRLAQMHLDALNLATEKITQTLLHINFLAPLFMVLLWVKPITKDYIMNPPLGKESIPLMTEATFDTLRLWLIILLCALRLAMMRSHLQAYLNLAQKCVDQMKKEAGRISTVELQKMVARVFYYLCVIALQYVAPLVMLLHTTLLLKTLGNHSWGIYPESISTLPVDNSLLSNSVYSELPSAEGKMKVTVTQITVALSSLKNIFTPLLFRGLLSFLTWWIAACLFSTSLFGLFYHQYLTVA
Chain of UniProt Q5R3I4 (Q5R3I4 whole entry, looked up): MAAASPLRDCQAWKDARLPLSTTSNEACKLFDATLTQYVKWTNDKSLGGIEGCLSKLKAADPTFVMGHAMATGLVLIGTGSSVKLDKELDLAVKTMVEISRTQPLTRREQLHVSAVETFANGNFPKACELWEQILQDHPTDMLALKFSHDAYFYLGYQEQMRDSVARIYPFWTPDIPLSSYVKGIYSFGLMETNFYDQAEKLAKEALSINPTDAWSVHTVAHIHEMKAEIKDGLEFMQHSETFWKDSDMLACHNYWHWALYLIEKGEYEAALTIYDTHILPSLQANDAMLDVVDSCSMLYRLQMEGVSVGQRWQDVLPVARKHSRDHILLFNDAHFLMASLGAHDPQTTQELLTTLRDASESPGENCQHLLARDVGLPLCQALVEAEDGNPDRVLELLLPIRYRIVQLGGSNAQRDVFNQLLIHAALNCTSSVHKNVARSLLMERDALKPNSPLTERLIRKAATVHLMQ
Chain of UniProt P54578 (P54578 whole entry, looked up): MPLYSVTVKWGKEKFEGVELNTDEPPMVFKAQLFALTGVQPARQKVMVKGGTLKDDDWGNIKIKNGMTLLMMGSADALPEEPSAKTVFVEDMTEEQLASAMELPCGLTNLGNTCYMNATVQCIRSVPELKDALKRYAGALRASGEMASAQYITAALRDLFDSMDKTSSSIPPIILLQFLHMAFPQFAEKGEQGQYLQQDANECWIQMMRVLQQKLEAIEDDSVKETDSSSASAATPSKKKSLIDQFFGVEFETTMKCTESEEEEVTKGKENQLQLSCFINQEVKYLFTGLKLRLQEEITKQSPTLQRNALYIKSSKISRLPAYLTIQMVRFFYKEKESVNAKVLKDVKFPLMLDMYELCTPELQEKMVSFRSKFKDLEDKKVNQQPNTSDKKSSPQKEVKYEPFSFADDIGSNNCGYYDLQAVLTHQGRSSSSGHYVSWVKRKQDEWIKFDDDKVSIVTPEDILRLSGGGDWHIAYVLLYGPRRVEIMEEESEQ

Compound in the experiment: c1cc(OCCN2CCCCC2)cc(-c2n[nH]c3ccc(-c4nnc[nH]4)cc23)c1
Put plainly: log2 fold change, soluble protein after heating vs DMSO (PISA); higher = thermal stabilisation; K562 cells, 10 uM, 30 min; active = over 0.2 and 3.5 SD of the protein, either way, in both replicates (recomputed). In outline: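 K562 cells at 2×10^6 cells/mL were treated for 30 min with 10 μM compound, and aliquots were heated for 3 min over 48°C-58°C before pooling. Extraction used PBS with 0.5% NP-40 at 4°C, and soluble protein was the supernatant after 21,000xg for 90 min, measured by TMTpro 16plex LC-MS/MS with channel sums equalised. Thermal stability values, relative to control samples and from duplicates, are log2 fold changes.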
As for VPS11 (UniProt Q9H270), the log2 fold change is 0.084.

In the case of TNFRSF8 (UniProt P28908), the log2 fold change was -0.025.

Turning to UGGT1 (UniProt Q9NYU2), the log2 fold change is -0.035.

On to WDR37 isoform 2 (UniProt Q9Y2I8), for which the log2 fold change is -0.162.

Consider WDR41 (UniProt Q9HAD4), for which the log2 fold change is -0.07.

As for UBLCP1 (UniProt Q8WVY7), the log2 fold change is 0.035.

VRK2 (UniProt Q86Y07): the log2 fold change was 0.001.

For the target WNK1 isoform 7 (UniProt Q9H4A3), the log2 fold change is -0.063.

In the case of UPF3B (UniProt Q9BZI7), the log2 fold change was -0.278.

Take TTC38 (UniProt Q5R3I4): the log2 fold change was 0.313.

As to WRB (UniProt O00258), the log2 fold change is -0.042.

As to VPS50 (UniProt Q96JG6), the log2 fold change is 0.003.

With VDAC1 (UniProt P21796), the log2 fold change was -0.009.

In the case of USP14 (UniProt P54578), the log2 fold change was 0.005.

With XPO5 (UniProt Q9HAV4), the log2 fold change was -0.042.

Consider TMEM223 (UniProt A0PJW6), for which the log2 fold change is -0.036.

For the target TMEM161B (UniProt Q8NDZ6), the log2 fold change was -0.03.

On to TUBAL3 (UniProt A6NHL2), for which the log2 fold change was -0.291.

Regarding TMEM263 (UniProt Q8WUH6), the log2 fold change is -0.037.

Turning to VTA1 (UniProt Q9NP79), the log2 fold change is 0.009.

With XPNPEP3 (UniProt Q9NQH7), the log2 fold change was -0.022.

Regarding TNPO1 (UniProt Q92973), the log2 fold change was -0.066.

As to WDR11 (UniProt Q9BZH6), the log2 fold change was -0.036.

TMEM120A (UniProt Q9BXJ8): the log2 fold change is 0.082.

Regarding USP48 isoform 8 (UniProt Q86UV5), the log2 fold change is -0.157.

For TNFRSF10A (UniProt O00220), the log2 fold change was -0.07.

As for TSG101 (UniProt Q99816), the log2 fold change is 0.025.

For the target UHRF1BP1L (UniProt A0JNW5), the log2 fold change was -0.013.

With TTC4 (UniProt O95801), the log2 fold change is -0.014.

As for UBA1 (UniProt P22314), the log2 fold change is -0.028.

As to TTI1 (UniProt O43156), the log2 fold change is -0.099.

Consider USP15 (UniProt Q9Y4E8), for which the log2 fold change was -0.022.

In the case of U2AF2 (UniProt P26368), the log2 fold change is -0.09.

Regarding XPO1 (UniProt O14980), the log2 fold change is -0.054.

In the case of TNNC2 (UniProt P02585), the log2 fold change is -0.003.

With UBA6, the log2 fold change is -0.004.
